Hits are enriched below; roughly 1.7% of the tested compounds scored in any of these assays.
S1P2 antag: antagonists of human S1P2 receptor; O95136; cell-based S1P2 antagonist assay, inhibition at 5 uM; inhibition, % at 5 µM; hit rate 0.21% among 97,000; AID 736; in the data active = inhibition above about 45%;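 note: CRE beta-lactamase reporter cells expressing human S1P2 stimulated with S1P; 0% = agonist at EC80 alone and 100% = agonist plus reference antagonist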
GALR2 blocker: antagonists of human galanin receptor 2 (GALR2) | O43603 | GALR2-expressing cells, antagonist mode | inhibition, % at 4 µM | hit rate 0.39% among 140,000 | AID 828; in the data active = inhibition above about 27%;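 note: cells stimulated with galanin 1-16 at roughly its EC80; 0% = agonist challenge control and 100% = basal control without agonist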
Target sequence (O43603 whole entry, looked up): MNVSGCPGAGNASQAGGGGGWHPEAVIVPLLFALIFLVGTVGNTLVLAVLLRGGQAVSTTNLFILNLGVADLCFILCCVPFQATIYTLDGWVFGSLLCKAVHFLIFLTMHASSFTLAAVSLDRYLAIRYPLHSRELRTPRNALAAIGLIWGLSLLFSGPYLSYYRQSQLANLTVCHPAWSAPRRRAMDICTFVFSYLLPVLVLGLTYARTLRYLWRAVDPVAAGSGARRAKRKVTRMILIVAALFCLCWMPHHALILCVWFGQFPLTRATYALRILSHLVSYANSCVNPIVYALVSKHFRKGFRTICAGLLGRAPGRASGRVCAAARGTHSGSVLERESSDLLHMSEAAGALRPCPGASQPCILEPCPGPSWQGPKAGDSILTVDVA
S1P2 agonist: agonists of human S1P2 receptor. hit rate 0.46% among 97,000. activation, % at 4.5 µM. O95136. S1P2-expressing cell line, agonist reporter read-out. AID 729; in the data active = activation above about 16%;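 note: 0% = vehicle low control and 100% = maximal reference agonist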
MRP1 act: activates MRP-1 | H69AR cells + doxorubicin, viability rescue, CellTiter-Glo | viability increase, % at 10 µM | hit rate 0.61% among 140,000 | AID 799;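 active = viability gain under doxorubicin at or above a set limit, the compound median plus 3 SD, cut at about 4.7% in these data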;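 note: MRP-1 overexpressing cells given doxorubicin 25 µM after compound pretreatment; 18-22 h compound pretreatment then 72 h with doxorubicin before readout; 0% = doxorubicin-only wells and 100% = vehicle-treated cells without doxorubicin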
GALR2 agonist: agonists of human galanin receptor 2 (GALR2) | hit rate 0.48% among 140,000 | O43603 | AID 803 | activation, % (concentration not given with the values) | GALR2-expressing cells, agonist activation read-out; in the data active = activation above about 5%, passing the limit was not always enough;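 note: 0% = vehicle buffer wells and 100% = reference agonist at full effect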
MRP resist rev: reverses drug resistance mediated by MRP; H69AR cells + 2 uM doxorubicin, CellTiter-Glo, 72 h; differential viability (reversal), % at 10 µM; hit rate 0.04% among 85,000;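 active = viability drop by adding the cancer drug above about 55%, with treated viability meeting a 40% cutoff, limit read from the data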;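 note: viability without doxorubicin minus viability with 2 µM doxorubicin for each compound; larger differential means the compound sensitizes cells more to doxorubicin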
Starred values were filed as active, the others as inactive; . = no result given.

SMILES	S1P2 antag	GALR2 blocker	S1P2 agonist	MRP1 act	GALR2 agonist	MRP resist rev
Cc1cc(C)nc(NN2C(=O)/C(=C/c3ccc(O)cc3)SC2=S)n1	8.4	0.9	-4.6	7.8*	-2.3	.
Cc1ccc(C(=O)Nc2nnc(C)s2)o1	-8.0	2.8	1.9	9.0*	-1.3	.
CCOC(=O)c1c(C)n(C)c2ccc(OC(=O)c3ccc(N4C(=O)CCC4=O)cc3)cc12	.	-3.6	.	-0.3	0.4	.
Cc1ccc(-c2nc3sc4c(c3c(=O)n2N)CC(C)(C)OC4)cc1	4.6	-16.8	-3.7	2.6	-0.7	4.3
Cc1nn(-c2ccc([N+](=O)[O-])cc2)c2c1C(c1cccc(Br)c1)N1C(=N2)C(=O)Nc2ccccc21 (configuration not stated)	.	5.8	.	-2.5	0.3	.
CNc1nc(Nc2ccc(Br)cc2)nc(N)c1[N+](=O)[O-]	.	6.8	.	-3.8	5.3*	.
N#Cc1c(N)n(CCCN2CCOCC2)c2nc3ccccc3nc12	12.8	1.1	0.5	-3.9	3.9	-9.3
Cc1cccc(-c2cc3nc(C)cc(N4CC(C)CC(C)C4)n3n2)c1 (configuration not stated)	-10.1	4.8	-1.6	5.1*	-0.4	7.5
COc1ccc2c(c1)c1nc3ccccc3nc1n2CCCN1C(=O)c2ccccc2C1=O	.	-2.9	.	-0.1	0.6	.
COc1ccc(S(=O)(=O)Nc2ccc(O)c(Sc3ncn[nH]3)c2)cc1	-23.9	3.3	0.5	0.1	-0.6	-0.6
C/C(=N\NC(=O)C(N)=O)c1ccc(Br)cc1	.	-11.6	.	-3.4	-1.9	.
COc1cccc(NC(=O)c2cc(CN3C(=O)c4ccccc4C3=O)ccc2OC)c1	.	10.1	.	-1.9	0.2	.
COc1cc2c(cc1OC)C(C1C(=O)CC(C)CC1=O)N(C(=O)CCl)CC2 (configuration not stated)	.	0.7	.	-1.2	-0.9	.
Cc1cccc2c3nc4ccccc4nc3n(CCCN3C(=O)c4ccccc4C3=O)c12	.	10.3	.	5.2*	-0.3	.
Cn1c(N)c(C(=O)COC(=O)c2cc(-c3ccccc3)nc3ccccc23)c(=O)n(Cc2ccccc2)c1=O	.	-3.0	.	2.5	-1.2	.
NC(=O)N/N=C/c1ccccc1OCC(=O)NCc1ccccc1	.	-14.3	.	-1.7	-0.1	.
CCN(CC)CC(=O)N1N=C(c2cccs2)CC1c1ccco1 (configuration not stated)	4.5	0.4	-0.6	-0.2	-2.0	.
Cc1cccc(NC(=O)Cn2c(=O)n(Cc3ccco3)c(=N)c3c4c(sc32)COC(C)(C)C4)c1	-2.3	3.8	-9.1	9.4*	-0.8	-2.5
C/C(=N\NC(=O)c1cccc(S(=O)(=O)Nc2cccc(Cl)c2)c1)c1cccs1	.	-6.2	.	5.6*	-1.0	.
Cc1nnc(NC(=O)c2sc3nc(-c4cccs4)cc(C(F)(F)F)c3c2N)s1	-1.4	7.7	-10.3	0.1	-0.2	.
Cc1ccc(C)c(C(=O)CN2C(=O)NC3(CCC(C)CC3)C2=O)c1 (configuration not stated)	.	-4.8	.	0.6	-1.5	.
O=C(CSc1nnc(-c2cccnc2)s1)Nc1ccc(C(=O)O)cc1	.	-1.1	.	1.9	-0.1	.
COc1cc2c(cc1OC)C(c1cc3ccccc3oc1=O)=NC(C)(C)C2	-58.4	13.4	32.8*	-6.7	-0.1	0.5
Cc1cccc(NC(=O)CCNC(=O)c2ccco2)c1	.	-1.6	.	0.6	0.0	.
O=C(Nc1nnc(COc2ccc(Cl)cc2)s1)C1CCCO1 (configuration not stated)	-11.8	2.0	-7.8	8.9*	-0.3	-0.6
SMILES	S1P2 antag	GALR2 blocker	S1P2 agonist	MRP1 act	GALR2 agonist	MRP resist rev
Cn1c(=O)n(C/C=C/c2ccccc2)c(=O)c2c1nc1n2CCCN1c1ccc(F)cc1	.	2.2	.	5.3*	-0.4	4.4
O=C(Cc1ccccc1)Nc1ccccc1Oc1ccccc1	.	-4.8	.	8.1*	-0.2	.
CC1=CC2=NC(=O)/C(=C\c3cc(C)n(-c4ccccc4)c3C)C(=N)N2O1	.	-4.9	.	0.0	0.6	.
COc1ccc2c(Cl)c(C(=O)NCCCn3ccnc3)sc2c1	-12.9	12.3	1.1	-2.7	-2.2	78.6*
CCCNC(=O)c1oc2ccc3c(c2c1C)C(=O)CC(C)(C)O3	-13.0	-3.8	-4.7	7.1*	-4.0	13.5
O=C1CC(N2CCCN(C3CC(=O)N(c4ccc(F)cc4)C3=O)CC2)C(=O)N1c1ccc(F)cc1 (configuration not stated)	-1.3	-3.0	-1.1	8.3*	-1.7	9.5
c1ccc2[nH]c3cc4ncnc4cc3nc2c1	.	2.7	.	0.3	0.7	.
Cn1c(=O)c2c(nc(N3CCCCCC3)n2Cc2cccc3ccccc23)n(C)c1=O	.	14.1	.	-5.8	3.0	63.6*
CCCCn1c(=NC(=O)c2cccnc2)c(C(=O)OCC)cc2c(=O)n3ccccc3nc21	-12.3	-5.5	8.6	-3.4	4.5	24.9

Screens from PubChem BioAssay.
